Assay results published in PubChem BioAssay AID1259418 (Broad Institute, 2018).
Screen size: about 3,400 compounds; about 840 (25%) were called active. Another 11% or so got no clear call; they are omitted. Not all results are given here. Potency and affinity values are given separately. A number with no mark means an inactive call.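 The calls were made as follows: active = fitted half-maximal concentration of signal decrease at or below twice the sample's top tested concentration; inconclusive = flat curve between -70 and -30 percent, or poor fit; inactive = flat within 30 percent, signal rise, or potency above limit.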

test: T. gondii growth inhibition with IFN-gamma, dose response, cell-based, ME49Luc, HeLa, luciferase, 72 h (AID 1259418); conditions: T. gondii ME49Luc in IFN-y HeLa, hits give low values, -100% = high-dose IFN-γ control wells; at 19.5 µM unless noted

Row | SMILES | max activity
1 | COc1cccc(NC(=O)Nc2ccc(-c3nc(-c4cc(C)ccc4C)co3)cc2)c1 | 10.1% [at 0.16 µM]
2 | CN(C)CCO[C@@H]1CN(C(=O)Cc2ccsc2)[C@H]2CCCO[C@@H]12 | 38.7%
3 | Cc1cccc(NC(=O)CN2CCC3(CC2)N=C(c2ccc(Cl)cc2)C(=O)N3)c1 | 17.4%
4 | Cc1[nH]c2ccccc2c1C(=O)C(=O)NC1CC(=O)N(c2cccc(F)c2)C1 (stereo unspecified) | 13.3% [at 0.35 µM]
5 | COc1ccc(C)cc1Nc1nc(-c2ccc(Cl)cc2)nc2ccccc12 | -11.5% [at 2.6 µM]
6 | Clc1ccc(-c2nc(N3CCc4ccccc43)c3ccccc3n2)cc1 | -11.3%
7 | COc1ccc2c(c1)NC1(CCN(C(=O)c3ccc(C)c(C)c3)CC1)c1cccn1-2 | -9.14% [at 2.6 µM]
8 | CCc1ccc(NC(=O)N2CCN(Cc3nc(-c4ccccc4C)oc3C)CC2)cc1 | 20.1% [at 0.16 µM]
9 | Cc1oc(-c2ccccc2)nc1Cn1nnc(-c2nc(-c3ccc(F)c(Br)c3)no2)c1C | 9.89%
10 | COc1cccc(NC(=O)CN2CCC3(CC2)N=C(c2ccc(Cl)cc2)C(=O)N3)c1 | -17.6% [at 1.35 µM]
11 | COc1ccc(-c2nc(NCc3ccc(F)cc3)c3ccccc3n2)cc1 | 18.6% [at 1.35 µM]
12 | COc1ccc(-c2nc(NCC3CCN(Cc4ccccc4F)CC3)c3ccccc3n2)cc1 | -29.4%
13 | COc1ccc(-c2nc(NCC3CCN(Cc4ccc(Cl)cc4)CC3)c3ccccc3n2)cc1 | 14.4% [at 2.6 µM]
14 | Cc1cccc(CN2CCC(CNc3nc(-c4ccc(Cl)cc4)nc4ccccc34)CC2)c1 | -45.1% [at 0.35 µM]
15 | COc1ccc(-c2nc(NCc3ccc(C)cc3)c3ccccc3n2)cc1 | -20.6% [at 5 µM]
16 | CSc1ccc(-c2noc(-c3nnn(Cc4nc(-c5ccc(C)cc5)oc4C)c3C)n2)cc1 | 4.87%
17 | COc1cc(C(=O)N2CCC3(CC2)Nc2ccc(C)c(C)c2-n2cccc23)cc(OC)c1OC | 7.01% [at 0.16 µM]
18 | COc1cccc(S(=O)(=O)N2CC[C@@H]3[C@H]2c2cc(C#Cc4cccnc4)ccc2N[C@@H]3CO)c1 | 31.2% [at 5 µM]
19 | Cc1cccc(-c2ccc(C3[C@H]4CNC[C@@H]3N4Cc3cccc(F)c3)cc2)c1 (stereo partly specified) | 19.8%
20 | N#C[C@H]1N[C@@H](CO)[C@H]1c1ccc(C#CC2CCCCC2)cc1 | 49.7%
21 | Fc1cccc(-c2ccc(C3[C@H]4CNC[C@@H]3N4Cc3cncnc3)cc2)c1 (stereo partly specified) | 50.5%
22 | O=C(C1CCOCC1)N1CC(=O)N2[C@@H](CO)[C@@H](c3ccc(C#CC4CCCCC4)cc3)[C@@H]2C1 | 25.9% [at 10 µM]
23 | O=C(Nc1ccccc1)Nc1ccc(-c2nc(-c3ccccc3)co2)cc1 | 51.3%

Row | SMILES | max activity
24 | COc1cccc(-c2nc3c(s2)CN(S(=O)(=O)c2ccc(OC)c(OC)c2)CC3)c1 | 6.21% [at 10 µM]
25 | COc1ccccc1-c1nc(C)c(-c2ccc(SCc3ccc(C)cc3)nn2)s1 | -14.3%
26 | COc1ccc(C(=O)N2CCC[C@@H]2C(=O)NCCc2csc(-c3ccccc3)n2)cc1 | -13.9%
27 | CCc1ccc(S(=O)(=O)N2CCc3nc(-c4ccc(OC)cc4)sc3C2)cc1 | 9.57%
28 | CCOc1ccc(CC(=O)N2CCC3(CC2)Nc2ccc(C)c(C)c2-n2cccc23)cc1OCC | -7.59% [at 0.35 µM]
29 | CCC(CC)C(=O)N1CCC(C(=O)NCCc2csc(-c3ccccc3)n2)CC1 | 5.84% [at 5 µM]
30 | COc1ccc(C(=O)Nc2ccc3c(c2)CCC(=O)N3C)c(C)c1 | 42.4%
31 | N#C[C@H]1[C@H](c2ccc(C#Cc3ccccc3F)cc2)[C@@H](CO)N1C(=O)c1cccnc1 | -13.1% [at 2.35 µM]
32 | COc1cccc(C#Cc2ccc([C@H]3[C@@H](C#N)N(C(=O)c4ccccn4)[C@@H]3CO)cc2)c1 | 11.2% [at 10 µM]
33 | CCOC(=O)C1CCC(CNC(=O)Nc2ccc(-c3nc(-c4ccccc4)co3)cc2)CC1 (stereo unspecified) | -11.7% [at 5 µM]
34 | N#CCSC1=Nc2ccccc2C2=NC(CC(=O)NCc3ccc(F)cc3)C(=O)N12 (stereo unspecified) | 44.3%
35 | Cc1cccc(CNC2=NCCNC23CCN(S(=O)(=O)c2ccc4c(c2)CCCC4)CC3)c1 | 20.3% [at 10 µM]
36 | COc1ccc(CNC2=NCCNC23CCN(S(=O)(=O)c2ccc4c(c2)CCCC4)CC3)cc1 | -31.9%
37 | O=S(=O)(c1ccc2c(c1)CCCC2)N1CCC2(CC1)NCCN=C2NCc1cc(F)cc(F)c1 | 16.7%
38 | Cc1nc(-c2ccc(F)cc2)sc1-c1ccc(SCc2cccc3ccccc23)nn1 | -8.89% [at 10 µM]
39 | COc1ccccc1-c1nc(C)c(-c2ccc(SCc3cc(C)ccc3C)nn2)s1 | -11.2% [at 0.35 µM]
40 | Cc1ccc(-c2coc(-c3ccc(NC(=O)C4CCCCC4)cc3)n2)c(C)c1 | -13.8%
41 | Cc1oc(-c2cccc(Cl)c2)nc1Cn1nnc(-c2nc(-c3ccncc3)no2)c1C | -5.43% [at 1.35 µM]
42 | COc1ccc(-c2nc(Nc3cccc(SC)c3)c3ccccc3n2)cc1 | 8.11% [at 0.35 µM]
43 | COC(=O)c1ccc(NC(=O)Nc2ccc(-c3nc(-c4cc(C)ccc4C)co3)cc2)cc1 | -6.97% [at 0.68 µM]
44 | COc1ccc2c(c1)NC1(CCN(C(=O)Cc3ccc(F)cc3)CC1)c1cccn1-2 | 12.9% [at 0.35 µM]
45 | CCn1cc(NC(=O)c2cccc(CN3C[C@@H](C)O[C@@H](C)C3)c2)nn1 | 30.6%
46 | CC(C)CN(C[C@@H](O)[C@H](Cc1ccccc1)NC(=O)O[C@H]1CO[C@H]2OCC[C@H]21)S(=O)(=O)c1ccc(N)cc1 | 7.57%
